Measurements as given in PubChem BioAssay AID1159580 (chemical genetic matrix, 2015).
Screen size: about 5,500 compounds; about 2,000 (36%) were called active. Inconclusive results (about 18%) are left out. The list shows a part of the results. Values without a mark were called inactive. Rule as the data show it: active = normalized growth mostly below about 0.91 (no sharp cut-off); inconclusive = no clear call, values can overlap the other calls; inactive = mostly above about 0.92.

Test: chemical genetic growth profiling, strain panel (AID 1159580);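 also: tested at 20 µM; growth read once vehicle control cultures reached saturation at 30 °C; 1 = growth at the plate median or of vehicle wells; lower values mean less growth of the strain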
Settings: growth OD
[1] = S. cerevisiae deletion strains, locus YAL013W, strain DEP1, active compounds read low
[2] = S. cerevisiae deletion strains, locus YBR229C, strain ROT2, active compounds read low
[3] = S. cerevisiae deletion strains, locus YDL101C, strain DUN1, active compounds read low
[4] = S. cerevisiae deletion strains, locus YDL134C, strain PPH21, active compounds read low
[5] = S. cerevisiae deletion strains, locus YDR150W, strain NUM1, active compounds read low
[6] = S. cerevisiae deletion strains, locus YEL061C, strain CIN8, active compounds read low
[7] = S. cerevisiae deletion strains, locus YGR078C, strain PAC10, active compounds read low
[8] = S. cerevisiae deletion strains, locus YHR030C, strain SLT2, active compounds read low
[9] = S. cerevisiae deletion strains, locus YHR087W, strain rtc3, active compounds read low
[10] = S. cerevisiae deletion strains, locus YJR043C, strain POL32, active compounds read low
[11] = S. cerevisiae deletion strains, locus YJR075W, strain HOC1, active compounds read low
[12] = S. cerevisiae deletion strains, locus YKL190W, strain CNB1, active compounds read low
[13] = S. cerevisiae deletion strains, locus YLR039C, strain RIC1, active compounds read low
[14] = S. cerevisiae deletion strains, locus YLR058C, strain SHM2 (second series), active compounds read low
[15] = S. cerevisiae deletion strains, locus YLR085C, strain ARP6, active compounds read low
[16] = S. cerevisiae deletion strains, locus YLR262C, strain YPT6, active compounds read low
[17] = S. cerevisiae deletion strains, locus YML094W, strain GIM5, active compounds read low
[18] = S. cerevisiae deletion strains, locus YMR219W, strain ESC1, active compounds read low
[19] = S. cerevisiae deletion strains, locus YMR263W, strain SAP30, active compounds read low
[20] = S. cerevisiae deletion strains, locus YMR307W, strain GAS1, active compounds read low
[21] = S. cerevisiae deletion strains, locus YNL153C, strain GIM3, active compounds read low
[22] = S. cerevisiae deletion strains, locus YNL298W, strain CLA4 (second series), active compounds read low
[23] = S. cerevisiae deletion strains, locus YNL322C, strain KRE1, active compounds read low
[24] = S. cerevisiae deletion strains, locus YNR030W, strain Alg12, active compounds read low
[25] = S. cerevisiae deletion strains, locus YPL055C, strain LGE1, active compounds read low
[26] = S. cerevisiae deletion strains, locus YPL241C, strain CIN2, active compounds read low
[27] = S. cerevisiae deletion strains, locus YPR135W, strain CTF4, active compounds read low

## N/C(=N/O)c1csc(-c2ccc(F)cc2F)n1
[1]
  normalized growth: 0.96
[2]
  normalized growth: 0.978
[3]
  normalized growth: 1.02
[4]
  normalized growth: 0.995
[5]
  normalized growth: 0.968
[6]
  normalized growth: 1.01
[7]
  normalized growth: 0.989
S. cerevisiae deletion strains, locus YGR229C, strain SMI1, active compounds read low
  normalized growth: 0.995
[8]
  normalized growth: 0.921
[9]
  normalized growth: 0.98
[10]
  normalized growth: 1
[11]
  normalized growth: 1.02
[12]
  normalized growth: 0.996
[13]
  normalized growth: 0.933
[14]
  normalized growth: 1.01
[15]
  normalized growth: 1.14
[16]
  normalized growth: 0.969
[17]
  normalized growth: 0.933
[18]
  normalized growth: 0.995
[19]
  normalized growth: 0.997
[20]
  normalized growth: 1.25
[21]
  normalized growth: 0.986
[22]
  normalized growth: 1.01
[23]
  normalized growth: 1
[24]
  normalized growth: 0.983
[25]
  normalized growth: 0.943
[26]
  normalized growth: 1
[27]
  normalized growth: 0.844
S. cerevisiae strains, strain wild type, active compounds read low
  normalized growth: 0.991

## Cc1ccc(/C(N)=N\O)cc1F
[1]
  normalized growth: 0.998
[2]
  normalized growth: 1
[3]
  normalized growth: 1.01
[4]
  normalized growth: 0.988
[5]
  normalized growth: 0.995
[6]
  normalized growth: 1.01
[7]
  normalized growth: 1.01
[8]
  normalized growth: 1.03
[9]
  normalized growth: 1
S. cerevisiae deletion strains, locus YJL187C, strain SWE1, active compounds read low
  normalized growth: 1.02
[10]
  normalized growth: 1.01
[11]
  normalized growth: 1.03
[12]
  normalized growth: 0.988
[13]
  normalized growth: 1.04
[14]
  normalized growth: 1.02
[15]
  normalized growth: 1.32 [resistant] (active)
[16]
  normalized growth: 0.997
[17]
  normalized growth: 1
[18]
  normalized growth: 1
[19]
  normalized growth: 1
[20]
  normalized growth: 1.24
S. cerevisiae deletion strains, locus YNL128W, strain TEP1, active compounds read low
  normalized growth: 0.975
[21]
  normalized growth: 1.02
[22]
  normalized growth: 1.02
[23]
  normalized growth: 1
[24]
  normalized growth: 0.989
S. cerevisiae deletion strains, locus YOL006C, strain TOP1, active compounds read low
  normalized growth: 1.03
[25]
  normalized growth: 1.03
[26]
  normalized growth: 1.1
[27]
  normalized growth: 1.07
